Test results reported in PubChem BioAssay (EPA / NIEHS).
Inconclusive results are not listed. Activity calls are given as the source filed them. The calls were made as follows, unless noted: active = hit-call score of the fitted dose curve at least 0.9, where 1 is the maximum; inconclusive = response in the unintended direction; inactive = score below 0.9.

Assays:
[1] = read-out: xenobiotic metabolism (CYP1A1), CYP1A1 (gene 1543); test: CLD_CYP1A1_6hr: CellzDirect (CLD) Gene Expression Assay for xenobiotic metabolism (CYP1A1) at 6 hours (AID 2283661);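 as to AC50: potency for transcript induction above DMSO vehicle baseline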
Method in brief: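 Read-out 6 h post-dose: qNPA chemiluminescent quantitation of transcript induction against 0.2% DMSO. Cells were cultured primary human hepatocytes from two separate donor preparations; phase-contrast morphology annotated apparent cytotoxicity.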

[2] = Tanguay_ZF_120hpf_TR_legacy: (Legacy) Oregon State University Tanguay Lab 120 Hour Post-fertilization zebrafish Assay for Touch Response (AID 2283667)
Method in brief: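 Binary touch-response endpoint in larvae at 120 hpf after static waterborne exposure from embryo stage (28°C, 0.64% DMSO vehicle, 5 uM trimethyltin chloride as positive control); embryos dead at 24 or 120 hpf excluded; fitted as gain versus DMSO.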

[3] = read-out: glucuronosyltransferase (UGT1A1), UGT1A1 (gene 54658); test: CLD_UGT1A1_6hr: CellzDirect (CLD) Gene Expression Assay for glucuronosyltransferase (UGT1A1) at 6 hours (AID 2283672)
Method in brief: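 UGT1A1 mRNA induction, read by quantitative nuclease protection assay, 6 h after dosing primary human hepatocytes (two donors, 0.2% DMSO vehicle). Gain of signal fitted relative to vehicle.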

[4] = read-out: xenobiotic metabolism (CYP1A1), CYP1A1 (gene 1543); test: CLD_CYP1A1_24hr: CellzDirect (CLD) Gene Expression Assay for xenobiotic metabolism (CYP1A1) at 24 hours (AID 2283673);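 also: CYP1A1 mRNA level by quantitative nuclease protection with chemiluminescence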
Method in brief: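 Transcript levels were read at 24 h by qNPA chemiluminescence in human liver primary cells. Cells got daily fresh dosing at multiple concentrations (vehicle 0.2% DMSO). Induction fitted upward against DMSO; phase-contrast cytotoxicity annotated.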

[5] = read-out: ABC Transporter (ABCB11), ABCB11 (gene 8647); test: CLD_ABCB11_6hr: CellzDirect (CLD) Gene Expression Assay for ABC Transporter (ABCB11) at 6 hours (AID 2283675);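 also: hits raise ABCB11 mRNA level so AC50 marks induction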
Method in brief: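 Read-out was ABCB11 mRNA gain of signal by quantitative nuclease protection assay, relative to 0.2% DMSO vehicle, 6 h post-dose. Cells were primary human hepatocytes from two donors, treated across multiple concentrations; phase-contrast cytotoxicity noted yes/no.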

[6] = CLD_ACTIN_6hr: CellzDirect (CLD) Gene Expression Assay for Baseline Control (Actin) at 6 hours (AID 2283676);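 also: active means increased actin mRNA relative to DMSO vehicle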
Method in brief: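 Baseline actin transcript level measured by qNPA (S1 nuclease protection, chemiluminescence) in human hepatocyte cultures 6 h after chemical exposure; 0.2% DMSO vehicle as reference, cytotoxicity noted from morphology.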

[7] = read-out: Cytochrome P450 2C19 (Homo sapiens) (UniProt P33261); test: CLD_CYP2C19_6hr: CellzDirect (CLD) Gene Expression Assay for xenobiotic metabolism (CYP2C19) at 6 hours (AID 2283678)
Method in brief: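 CYP2C19 transcript induction was quantified by quantitative nuclease protection assay with chemiluminescent read-out, 6 h after dosing. Cells were primary human hepatocytes from two donor preparations, given fresh dosing solutions daily in 0.2% DMSO vehicle. Activity was relative to DMSO.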

[8] = CCTE_Padilla_ZF_144hpf_TERATOSCORE: (Legacy) CCTE's 144 Hour Post-fertilization zebrafish Assay Teratoscore, Padilla Lab (AID 2283679; active = hit-call score of the fitted dose curve at least 0.9, where 1 is the maximum; inactive = score below 0.9;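 as to AC50: zebrafish embryos with chorions exposed by immersion from 6-8 hpf to 5 dpf with daily renewal; teratogenicity score from eye scoring of death hatching and malformations at 144 hpf; higher score means more developmental defects relative to DMSO baseline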)
Method in brief: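 Larvae scored by eye at 144 hpf for death, hatching and malformations after a day in clean Hanks'. Before that, daily-renewed exposure at 80 uM (0.4% DMSO, 26C) from roughly 6-8 hpf through 5 dpf, 4 embryos per chemical.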

[9] = read-out: HMG-CoA synthase (HMGCS2), HMGCS2 (gene 3158); test: CLD_HMGCS2_6hr: CellzDirect (CLD) Gene Expression Assay for HMG-CoA synthase (HMGCS2) at 6 hours (AID 2283682);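 also: actives raise HMGCS2 transcript above the 0.2% DMSO vehicle baseline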
Method in brief: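 HMGCS2 transcript induction read by quantitative nuclease protection with chemiluminescence, 6 h after dosing of primary human hepatocytes. Baseline was 0.2% DMSO vehicle; phase-contrast morphology gave a yes/no cytotoxicity annotation.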

[10] = read-out: xenobiotic metabolism (CYP1A2), CYP1A2 (gene 1544); test: CLD_CYP1A2_24hr: CellzDirect (CLD) Gene Expression Assay for xenobiotic metabolism (CYP1A2) at 24 hours (AID 2283683)
Method in brief: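 CYP1A2 mRNA induction measured by quantitative nuclease protection (chemiluminescent) in human primary hepatocytes 24 h after multi-concentration chemical dosing with daily fresh solutions. DMSO (0.2%) baseline; positive-direction fitting; morphology-based cytotoxicity noted.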

[11] = read-out: ABC Transporter (ABCB1), ABCB1 (gene 5243); test: CLD_ABCB1_24hr: CellzDirect (CLD) Gene Expression Assay for ABC Transporter (ABCB1) at 24 hours (AID 2283684)
Method in brief: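 ABCB1 mRNA induction versus 0.2% DMSO vehicle was read by qNPA chemiluminescence at 24 h. Cultured human hepatocytes from two donor preparations received daily fresh dosing, and phase-contrast cytotoxicity calls were annotated alongside the data.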

[12] = read-out: Cytochrome P450 2B6 (Homo sapiens) (UniProt P20813); test: CLD_CYP2B6_24hr: CellzDirect (CLD) Gene Expression Assay for xenobiotic metabolism (CYP2B6) at 24 hours (AID 2283686)
Method in brief: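 qNPA chemiluminescent measurement of mRNA at 24 hours in human primary hepatocyte cultures from two donor preparations, with daily fresh dosing and 0.2% DMSO vehicle as baseline. Morphology-based cytotoxicity flagged yes/no.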

[13] = read-out: Cytochrome P450 3A4 (Homo sapiens) (UniProt P08684); test: CLD_CYP3A4_24hr: CellzDirect (CLD) Gene Expression Assay for xenobiotic metabolism (CYP3A4) at 24 hours (AID 2283689)
Method in brief: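 CYP3A4 mRNA induction read by quantitative nuclease protection (chemiluminescence) 24 hr after dosing. Cultured human hepatocytes (two donor preparations) treated daily, vehicle 0.2% DMSO; phase-contrast morphology annotates cytotoxicity.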

[14] = read-out: organic anion transporter (SLCO1B1), SLCO1B1 (gene 10599); test: CLD_SLCO1B1_24hr: CellzDirect (CLD) Gene Expression Assay for organic anion transporter (SLCO1B1) at 24 hours (AID 2283690)
Method in brief: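 SLCO1B1 mRNA induction read at 24 h by quantitative nuclease protection assay (chemiluminescence), analyzed against DMSO baseline. Human hepatocyte cultures from separate donors received fresh dosing solutions daily; vehicle 0.2% DMSO; cytotoxicity flagged by phase-contrast morphology.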

[15] = read-out: Cytochrome P450 2C19 (Homo sapiens) (UniProt P33261); test: CLD_CYP2C19_24hr: CellzDirect (CLD) Gene Expression Assay for xenobiotic metabolism (CYP2C19) at 24 hours (AID 2283687);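 also: activity means mRNA induction above DMSO vehicle baseline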
Method in brief: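 CYP2C19 mRNA was quantified by qNPA chemiluminescence after 24 h of daily dosing of cultured human primary hepatocytes from two donors; vehicle was 0.2% DMSO, and increases over DMSO baseline were fitted.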

[16] = read-out: Cytochrome P450 2C9 (Homo sapiens) (UniProt P11712); test: CLD_CYP2C9_24hr: CellzDirect (CLD) Gene Expression Assay for xenobiotic metabolism (CYP2C9) at 24 hours (AID 2283688)
Method in brief: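 Induction of CYP2C9 mRNA was quantified by quantitative nuclease protection assay (chemiluminescence), gain of signal versus 0.2% DMSO vehicle, 24 h after dosing. Human primary hepatocytes (two donors) received fresh chemical daily at multiple concentrations; morphology-based cytotoxicity flagged yes/no.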

Measured: AC50

Sequence of Cytochrome P450 3A4 (Homo sapiens) (P08684 whole entry, looked up): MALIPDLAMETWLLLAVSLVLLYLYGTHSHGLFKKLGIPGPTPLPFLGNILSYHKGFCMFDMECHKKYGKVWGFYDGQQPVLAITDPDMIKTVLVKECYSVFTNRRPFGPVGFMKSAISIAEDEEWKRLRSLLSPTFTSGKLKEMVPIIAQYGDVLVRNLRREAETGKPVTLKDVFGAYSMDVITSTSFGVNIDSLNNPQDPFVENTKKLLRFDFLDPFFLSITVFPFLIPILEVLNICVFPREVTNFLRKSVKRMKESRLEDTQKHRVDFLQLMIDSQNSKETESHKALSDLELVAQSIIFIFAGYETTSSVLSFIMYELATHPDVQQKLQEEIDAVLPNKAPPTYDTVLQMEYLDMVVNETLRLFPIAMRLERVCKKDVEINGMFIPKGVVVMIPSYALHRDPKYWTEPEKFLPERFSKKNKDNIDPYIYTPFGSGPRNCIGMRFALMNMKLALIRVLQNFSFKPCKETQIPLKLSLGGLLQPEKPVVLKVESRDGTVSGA
Sequence of Cytochrome P450 2C19 (Homo sapiens) (P33261 whole entry, looked up): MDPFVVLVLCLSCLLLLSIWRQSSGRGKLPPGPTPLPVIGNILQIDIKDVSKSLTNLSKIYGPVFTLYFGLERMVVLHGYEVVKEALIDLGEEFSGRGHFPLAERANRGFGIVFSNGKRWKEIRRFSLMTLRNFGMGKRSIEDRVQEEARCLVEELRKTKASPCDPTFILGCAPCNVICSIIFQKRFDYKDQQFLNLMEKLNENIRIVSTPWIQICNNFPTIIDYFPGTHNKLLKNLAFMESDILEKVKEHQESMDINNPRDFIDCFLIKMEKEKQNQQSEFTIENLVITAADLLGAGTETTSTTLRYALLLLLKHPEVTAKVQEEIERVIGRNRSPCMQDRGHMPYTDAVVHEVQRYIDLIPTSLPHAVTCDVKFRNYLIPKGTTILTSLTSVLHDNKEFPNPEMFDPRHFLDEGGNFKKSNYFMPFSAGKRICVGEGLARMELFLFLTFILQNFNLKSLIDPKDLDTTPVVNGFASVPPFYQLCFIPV

CCc1nn(C)c(C(=O)NCc2ccc(C(C)(C)C)cc2)c1Cl
active: [1] 6.51 µM | [4] 7.44 µM | [8] 0.164 µM | [13] 20 µM
not listed: [15] | [16]
inactive: all other assays above

CC(C)Oc1cc(-n2nc(C(C)(C)C)oc2=O)c(Cl)cc1Cl
inactive: [2] | [3] | [6] | [11]
active: [1] 1.57 µM | [4] 4.05 µM | [8] 9.05 µM | [10] 4.14 µM | [12] 829 nM | [13] 1.9 µM

Fc1ccc(Oc2ccnc3cc(Cl)cc(Cl)c23)cc1
active: [1] 3.13 µM | [4] 2.49 µM | [8] 5.83 µM | [10] 2.84 µM
inactive: [2] | [3] | [11] | [12]

Cc1cc(Cl)ccc1OCC(=O)O
not listed: [5] | [9] | [10]
inactive: all other assays above

COC(=O)N(OC)c1ccccc1COc1ccn(-c2ccc(Cl)cc2)n1
active: [4] 1.9 µM | [8] 0.192 µM | [10] 0.545 µM | [13] 3.73 µM
not listed: [1] | [3] | [6]
inactive: all other assays above

CCNc1nc(Cl)nc(NC(C)C)n1
active: [1] 2.19 µM | [4] 4.27 µM | [10] 3.11 µM | [12] 3920 nM | [13] 20 µM
not listed: [5] | [6] | [14] | [16]
inactive: all other assays above

CC(C)(C)c1ccc(CSc2cnn(C(C)(C)C)c(=O)c2Cl)cc1
active: [4] 20 µM | [13] 39.3 µM
inactive: [2] | [5] | [6] | [9] | [10] | [11] | [15] | [14]
